Experimental findings from PubChem BioAssay are described below.

Test [1] can be described thus: small molecules captured by biotinylated probe aFSTL3 – biochemical, small-molecule microarray, fluorescence 635/667, stem cell growth factor project, primary screen (AID 1064).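 Note: measures binding of the biotinylated anti-FSTL3 antibody to printed compounds.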 The note with it: higher = more signal.
Test [2] in a line: binders from COS7 lysate, DM2A8 probe, primary screen, torsin A project, cell lysate, small-molecule microarray, fluorescence 635/667 (AID 1065). The conditions noted are these: higher = more signal, COS7 lysate expressing mutant human TOR1A.
Test [3] is described as follows: small molecules captured by biotinylated probe aFGF2 – biochemical, small-molecule microarray, fluorescence 635/667, stem cell growth factor project, primary screen (AID 1067).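 Note: measures binding of biotinylated aFGF2 protein to printed compounds on slides; z-score merges feature fluorescence and signal-to-noise across triplicate slides.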 The conditions noted are these: higher = more signal.
Test [4] in a line: small molecules captured by biotinylated probe aFGF10 – biochemical, small-molecule microarray, fluorescence 635/667, stem cell growth factor project, primary screen (AID 1071).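 Note: score merges 667 nm spot intensity and signal to noise from triplicate slides.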 The conditions noted are these: higher = more signal.
Test [5] concerns the target Neurogenic locus notch homolog protein 2 (Homo sapiens) (UniProt Q04721). The test is described as follows: small molecules binding Notch2 protein – biochemical, small-molecule microarray, 635 nm fluorescence, stem cell growth factors, primary screen (AID 1073). The conditions noted are these: higher = more signal.
In test [6] the target is Pro-neuregulin-1, membrane-bound isoform (Homo sapiens) (UniProt Q02297). The test is described as follows: small molecules binding neuregulin-1 protein – biochemical, small-molecule microarray, fluorescence 635/667, psychiatric disease protein project, primary screen (AID 1075).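 Note: score combines 667 nm spot fluorescence with signal to noise.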 The conditions noted are these: NRG1 binding, 635 nm fluorescence, higher = more signal.
Test [7] concerns Neuregulin-1 EGF-like domain. The test is described as follows: small molecules binding NRG1 EGF domain – biochemical, small-molecule microarray, 635 nm fluorescence, primary screen (AID 1081).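 Note: binding of the protein to compounds printed on small-molecule microarray slides.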 The note with it: higher = more signal.
Test [8] is described as follows: FRG1 expression reporter modulators in myotubes – cell-based, C2C12 myotubes, firefly/Renilla luciferase, luminescence, FRG1 inhibition for FSHD, primary screen (AID 1084). The conditions noted are these: FRG1 promoter luciferase, higher = more signal, called active from +8 up or from −8 down.
Test [9] is described as follows: small molecules captured by biotinylated probe aFST – biochemical, small-molecule microarray, fluorescence 635/667, stem cell growth factor project, primary screen (AID 1086).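 Note: score merges 667 nm fluorescence with signal-to-noise of each printed compound spot.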 The note with it: higher = more signal.
A short description of test [10]: binders of probe aHhip on microarray, primary screen, stem cell growth factor project, biochemical, small-molecule microarray, fluorescence 635/667 (AID 1087).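 Note: score merges spot fluorescence at 667nm with spot signal to noise ratio.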 The conditions noted are these: higher = more signal.
The subject of test [11] is PRMT1 (protein arginine N-methyltransferase 1). The test is described as follows: small molecules binding arginine methyltransferase PRMT1 – biochemical, small-molecule microarray, 635 nm fluorescence, primary screen (AID 1088).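 Note: binding of Prmt1 protein to compounds spotted on small-molecule microarray slides.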 The note with it: higher = more signal.
Test [12] can be described thus: growth effects on S. cerevisiae YJM789 – YJM789 clinical isolate, OD600, 24 h, basal, primary screen (AID 1089).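 Note: growth of clinical yeast isolate S. cerevisiae YJM 789 seeded 1000 cells per well; test concentration not given here.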 The note with it: higher = more signal, called active from +8 up or from −8 down.
A short description of test [13]: S. pombe growth modifiers, basal conditions – strain 972, OD600, 24 h, no modulator, primary screen (AID 1090).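 Note: basal condition with compound alone and no growth modifier present; test concentration not given here.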 The conditions noted are these: S. pombe 972 growth, higher = more signal, called active from +8 up or from −8 down.
Test [14] in a line: budding yeast growth modifiers under rapamycin – strain BY4716, OD600, 96 h, primary screen (AID 1091). Note: test concentration not given here. The conditions noted are these: S. cerevisiae BY4716 + rapamycin, higher = more signal, called active from +8 up or from −8 down.
Test [15] concerns the target Torsin-1A-interacting protein 2 (Homo sapiens) (UniProt Q8NFQ8). The test is described as follows: small molecules binding lysate-expressed LULL1 – cell lysate, human LULL1 lysate, 635/667 nm fluorescence, primary screen (AID 1092).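 Note: probe is lysate of COS7 cells overexpressing human LULL1; score merges per-feature 667 nm fluorescence with signal-to-noise.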 The note with it: small-molecule microarray, hLULL1 lysate binding, 635 nm fluorescence; higher = more signal.
The nature of test [16]: optical density change of DRC41 E. coli – strain DRC41, OD650, 24 h, E. coli filamentation project, primary screen (AID 1093).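 Note: MC1000 strain lacking acrAB efflux and sulA so SOS filamentation is blocked; test concentration not given here.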 The note with it: E. coli DRC41 growth, higher = more signal, called active from +8 up or from −8 down.
Test [17] is described as follows: probe aLefty2 binding to arrayed compounds – biochemical, biotinylated probe, 635/667 nm fluorescence, primary screen (AID 1094).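 Note: score merges spot fluorescence near 667 nm with spot signal-to-noise ratio.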 The note with it: small-molecule microarray, higher = more signal.
Test [18] has as its system Noggin (protein binding on small-molecule microarray). The test is described as follows: small molecules binding Noggin protein – biochemical, 635/667 nm fluorescence, primary screen (AID 1095).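 Note: score merges 667 nm feature fluorescence with signal to noise over triplicate slides.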 The conditions noted are these: 635 nm fluorescence, higher = more signal.
Test [19] addresses Neurogenic locus notch homolog protein 3 (Homo sapiens) (UniProt Q9UM47). The test is described as follows: small molecules binding NOTCH3 protein – biochemical, 635/667 nm fluorescence, primary screen (AID 1096). The conditions noted are these: small-molecule microarray, 635 nm fluorescence, higher = more signal.
Test [20] can be described thus: probe aEGFR binding to arrayed compounds – biochemical, biotinylated probe, 635/667 nm fluorescence, primary screen (AID 1097).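 Note: probe is a biotinylated anti-EGFR antibody binding compounds printed on slides; score combines fluorescence near 667 nm and signal to noise of each spot.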 The conditions noted are these: small-molecule microarray, higher = more signal.

Calls of active or inactive are those of the source.

Chain of Pro-neuregulin-1, membrane-bound isoform (Homo sapiens) (Q02297 whole entry, looked up, the tested form may be a part, canonical isoform): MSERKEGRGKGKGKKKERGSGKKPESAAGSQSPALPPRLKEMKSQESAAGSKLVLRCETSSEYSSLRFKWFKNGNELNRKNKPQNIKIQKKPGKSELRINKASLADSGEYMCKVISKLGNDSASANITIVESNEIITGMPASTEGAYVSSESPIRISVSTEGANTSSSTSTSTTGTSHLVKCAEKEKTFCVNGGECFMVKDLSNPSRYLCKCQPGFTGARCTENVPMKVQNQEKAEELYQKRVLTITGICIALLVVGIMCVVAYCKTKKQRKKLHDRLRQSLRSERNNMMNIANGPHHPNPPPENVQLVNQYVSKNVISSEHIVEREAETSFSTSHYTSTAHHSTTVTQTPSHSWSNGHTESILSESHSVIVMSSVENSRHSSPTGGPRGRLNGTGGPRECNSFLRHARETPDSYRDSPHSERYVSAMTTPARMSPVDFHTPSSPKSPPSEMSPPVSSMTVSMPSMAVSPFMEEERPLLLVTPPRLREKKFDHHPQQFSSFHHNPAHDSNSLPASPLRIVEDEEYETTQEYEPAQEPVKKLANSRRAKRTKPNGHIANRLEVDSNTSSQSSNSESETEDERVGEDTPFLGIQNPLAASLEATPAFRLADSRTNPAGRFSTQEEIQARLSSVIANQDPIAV
Chain of Neurogenic locus notch homolog protein 2 (Homo sapiens) (Q04721 whole entry, looked up, canonical isoform): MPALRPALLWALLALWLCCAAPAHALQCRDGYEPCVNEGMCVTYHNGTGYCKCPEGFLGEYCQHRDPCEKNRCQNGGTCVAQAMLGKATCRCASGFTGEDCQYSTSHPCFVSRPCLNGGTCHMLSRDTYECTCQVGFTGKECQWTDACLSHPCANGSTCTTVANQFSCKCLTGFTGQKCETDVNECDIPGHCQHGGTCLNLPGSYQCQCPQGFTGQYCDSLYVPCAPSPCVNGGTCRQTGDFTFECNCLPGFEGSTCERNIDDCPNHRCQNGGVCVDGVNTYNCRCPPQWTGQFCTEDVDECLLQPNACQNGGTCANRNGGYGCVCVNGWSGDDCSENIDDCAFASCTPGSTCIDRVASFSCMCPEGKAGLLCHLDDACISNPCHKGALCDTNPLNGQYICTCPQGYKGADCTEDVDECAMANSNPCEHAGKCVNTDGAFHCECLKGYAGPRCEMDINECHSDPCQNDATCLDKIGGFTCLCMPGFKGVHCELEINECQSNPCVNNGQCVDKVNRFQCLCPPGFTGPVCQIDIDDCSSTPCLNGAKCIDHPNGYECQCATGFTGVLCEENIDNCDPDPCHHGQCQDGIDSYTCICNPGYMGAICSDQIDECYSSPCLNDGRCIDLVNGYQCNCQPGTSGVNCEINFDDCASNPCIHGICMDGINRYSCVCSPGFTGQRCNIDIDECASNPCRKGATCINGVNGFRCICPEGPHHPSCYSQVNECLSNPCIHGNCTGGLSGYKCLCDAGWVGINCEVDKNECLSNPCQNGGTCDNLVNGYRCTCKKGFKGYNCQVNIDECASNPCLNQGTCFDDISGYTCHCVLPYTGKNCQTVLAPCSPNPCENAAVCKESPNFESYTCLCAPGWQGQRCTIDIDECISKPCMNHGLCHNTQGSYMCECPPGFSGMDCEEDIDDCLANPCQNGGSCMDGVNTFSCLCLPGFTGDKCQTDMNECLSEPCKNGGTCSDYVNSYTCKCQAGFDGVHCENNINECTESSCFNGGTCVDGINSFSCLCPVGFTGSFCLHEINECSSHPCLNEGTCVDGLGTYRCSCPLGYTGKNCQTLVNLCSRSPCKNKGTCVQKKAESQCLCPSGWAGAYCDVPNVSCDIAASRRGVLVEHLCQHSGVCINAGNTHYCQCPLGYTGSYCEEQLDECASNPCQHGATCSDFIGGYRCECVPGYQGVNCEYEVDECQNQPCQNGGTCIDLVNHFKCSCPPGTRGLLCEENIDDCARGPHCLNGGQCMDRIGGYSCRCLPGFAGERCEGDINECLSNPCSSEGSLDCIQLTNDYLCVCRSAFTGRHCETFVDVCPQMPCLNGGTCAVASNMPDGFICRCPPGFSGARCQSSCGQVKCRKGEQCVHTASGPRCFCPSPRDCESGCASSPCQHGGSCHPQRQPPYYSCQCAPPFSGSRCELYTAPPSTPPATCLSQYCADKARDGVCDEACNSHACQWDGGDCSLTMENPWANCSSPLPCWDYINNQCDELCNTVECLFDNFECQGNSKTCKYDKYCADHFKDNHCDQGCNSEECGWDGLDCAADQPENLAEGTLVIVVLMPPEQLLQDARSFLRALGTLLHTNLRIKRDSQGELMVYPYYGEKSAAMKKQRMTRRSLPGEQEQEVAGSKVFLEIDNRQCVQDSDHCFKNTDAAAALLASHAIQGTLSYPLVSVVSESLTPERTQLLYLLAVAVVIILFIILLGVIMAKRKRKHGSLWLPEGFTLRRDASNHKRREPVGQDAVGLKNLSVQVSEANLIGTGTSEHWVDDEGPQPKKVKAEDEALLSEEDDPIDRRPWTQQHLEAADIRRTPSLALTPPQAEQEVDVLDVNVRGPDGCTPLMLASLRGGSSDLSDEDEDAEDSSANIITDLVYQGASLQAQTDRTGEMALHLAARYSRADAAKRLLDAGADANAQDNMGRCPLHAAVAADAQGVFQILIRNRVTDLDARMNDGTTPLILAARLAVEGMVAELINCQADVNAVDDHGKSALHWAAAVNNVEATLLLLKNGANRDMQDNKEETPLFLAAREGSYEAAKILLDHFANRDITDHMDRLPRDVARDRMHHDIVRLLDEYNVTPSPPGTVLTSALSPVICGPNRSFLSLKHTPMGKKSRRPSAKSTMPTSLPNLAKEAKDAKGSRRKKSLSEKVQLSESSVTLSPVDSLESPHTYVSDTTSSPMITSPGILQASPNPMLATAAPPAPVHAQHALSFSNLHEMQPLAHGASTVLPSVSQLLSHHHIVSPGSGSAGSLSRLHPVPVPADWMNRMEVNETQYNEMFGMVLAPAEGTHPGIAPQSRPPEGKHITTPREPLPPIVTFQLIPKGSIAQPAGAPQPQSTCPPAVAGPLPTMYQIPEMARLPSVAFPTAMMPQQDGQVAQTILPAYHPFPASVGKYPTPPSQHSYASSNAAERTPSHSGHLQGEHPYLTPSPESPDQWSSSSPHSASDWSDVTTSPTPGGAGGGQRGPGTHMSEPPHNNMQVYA
Chain of Torsin-1A-interacting protein 2 (Homo sapiens) (Q8NFQ8 whole entry, looked up): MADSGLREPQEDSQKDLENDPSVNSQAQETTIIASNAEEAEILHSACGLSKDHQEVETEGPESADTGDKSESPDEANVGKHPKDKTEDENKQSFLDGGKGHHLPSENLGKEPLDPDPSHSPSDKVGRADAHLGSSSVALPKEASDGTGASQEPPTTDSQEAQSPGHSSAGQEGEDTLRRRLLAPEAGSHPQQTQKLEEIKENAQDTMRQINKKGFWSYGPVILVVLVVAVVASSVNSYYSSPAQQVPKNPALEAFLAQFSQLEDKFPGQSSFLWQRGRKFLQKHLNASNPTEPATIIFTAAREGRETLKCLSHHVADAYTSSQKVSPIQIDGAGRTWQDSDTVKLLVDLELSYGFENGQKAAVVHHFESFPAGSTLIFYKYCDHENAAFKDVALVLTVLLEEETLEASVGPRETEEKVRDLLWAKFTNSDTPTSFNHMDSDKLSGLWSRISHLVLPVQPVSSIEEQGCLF

Take `CCCCCCc1nc(C2CC2)c(C)c2c1[Si](C(C)C)(C(C)C)OC2`: the composite z-score in test [1] was 0.411; in [2], 0.159; in test [3], -0.167; in [4], -0.588; in [5], -0.923; in test [6], -0.322. The composite z-score is -0.629 in test [7]; -0.266 in [9]; -0.0672 in test [10]; -1.09 in test [11]; -0.492 in test [15]; -0.0591 in test [17]. The results for the composite z-score in test [18], in test [19] and in test [20] were 0.168, -1.26 and -0.202, respectively. Further, the z-score in test [8] is -0.139 (inactive); in [12], -2.2 (inactive); in [13] it was -3.58 (inactive); in test [14] it was -1.75 (inactive); in [16] it was 1.69 (inactive).

Take `O=C(NCC(F)(F)F)[C@@H]1c2ccccc2C(=O)N(Cc2ccccc2Cl)[C@H]1c1ccc(CO)cc1`: the composite z-score in test [1] was 1.39; in [2], -0.338; in test [3] it was -0.0964; in [4], -0.601; in [5], -1.37; in test [6] it was -0.341. The composite z-score in [7] was 1.39; in test [9], 0.214; in test [10], -0.47; in [11] it was -0.809; in test [15], 1.18; in test [17] it was -0.605. Also, the composite z-score in test [18] is -1.5; in [19], -1.14; in [20], -0.0721. Moreover, the z-score in test [8] was -1.3 (inactive); in test [12] it was -0.896 (inactive); in test [13] it was -0.243 (inactive); in test [14], 0.0061 (inactive); in test [16] it was 0.939 (inactive).

In the case of `COc1cccc([C@H]2N[C@H](C(=O)O)CC[C@@H]2C)c1`, the composite z-score in [1] was -0.356; in [2], 0.0291; in [3], -0.0885; in test [4], -0.42; in test [5], 0.238; in test [6], -0.0739. In addition, the composite z-score in test [7] was -0.212; in [9], 0.425; in test [10], -0.127; in test [11] it was -0.158; in test [15], 0.0605; in [17] it was -0.23. Also, the values for the composite z-score in test [18], in test [19] and in test [20] were 0.002, 0.202 and -0.139, respectively. The z-score in test [8] is -0.0831 (inactive); in [12], -0.535 (inactive); in test [13] it was -0.823 (inactive); in test [14], 0.48 (inactive); in [16] it was 0.395 (inactive).

Take `Cc1ccc(N2C(=O)c3ccccc3[C@@H](C(=O)NCC(F)(F)F)[C@@H]2c2ccc(CO)cc2)nc1`: the composite z-score in test [1] was 1.83; in test [2] it was -1.33; in test [3], -0.195; in test [4], -1.11; in test [5] it was -2.11; in [6] it was 1.15. The composite z-score is 1.26 in [7]; -0.869 in test [9]; -0.539 in test [10]; -0.359 in test [11]; -0.338 in [15]; 0.0143 in test [17]. For the same compound, the values for the composite z-score in test [18], in test [19] and in test [20] were -2.15, -1.01 and -0.157, respectively. In addition, the z-score in [8] is -0.307 (inactive); in test [12], -0.678 (inactive); in test [13], -1.24 (inactive); in test [14], 3.03 (inactive); in test [16], 1.08 (inactive).

Take `CC(C)C[C@@H]1NC(=O)[C@H]2C[C@@H](C(=O)NCCCCCC[N+](C)(C)C)[C@@H](c3ccc(O)cc3)N2C1=O`: the composite z-score was -0.332 in [1]; 0.64 in [2]; -0.189 in test [3]; -0.615 in test [4]; -0.471 in test [5]; 1.77 in test [6]. The composite z-score in test [7] is 1.41; in [9], 0.0716; in test [10], -0.0994; in test [11] it was 0.423; in [15] it was 1.82; in test [17], -0.134. Besides, the composite z-score was 1.12 in test [18], 0.275 in test [19] and -0.149 in test [20]. In addition, the z-score in test [8] was 2.82 (inactive); in test [12], 0.248 (inactive); in [13], 0.0827 (inactive); in test [14], 0.109 (inactive); in test [16], 0.283 (inactive).
